# Source: PubChem BioAssay
# Active and inactive are the calls of the source.
# Experiments:
# [1] = small molecules captured by biotinylated probe aFSTL3 – biochemical, small-molecule microarray, fluorescence 635/667, stem cell growth factor project, primary screen (AID 1064); details: higher = more signal;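 also: measures binding of the biotinylated anti-FSTL3 antibody to printed compounds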
# [2] = binders from COS7 lysate, DM2A8 probe, primary screen, torsin A project, cell lysate, small-molecule microarray, fluorescence 635/667 (AID 1065); details: higher = more signal, COS7 lysate expressing mutant human TOR1A
# [3] = small molecules captured by biotinylated probe aFGF2 – biochemical, small-molecule microarray, fluorescence 635/667, stem cell growth factor project, primary screen (AID 1067); details: higher = more signal;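 also: measures binding of biotinylated aFGF2 protein to printed compounds on slides; z-score merges feature fluorescence and signal-to-noise across triplicate slides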
# [4] = small molecules captured by biotinylated probe aFGF10 – biochemical, small-molecule microarray, fluorescence 635/667, stem cell growth factor project, primary screen (AID 1071); details: higher = more signal;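 also: score merges 667 nm spot intensity and signal to noise from triplicate slides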
# [5] = molecular target: Neurogenic locus notch homolog protein 2 (Homo sapiens) (UniProt Q04721); assay: small molecules binding Notch2 protein – biochemical, small-molecule microarray, 635 nm fluorescence, stem cell growth factors, primary screen (AID 1073); details: higher = more signal
# [6] = molecular target: Pro-neuregulin-1, membrane-bound isoform (Homo sapiens) (UniProt Q02297); assay: small molecules binding neuregulin-1 protein – biochemical, small-molecule microarray, fluorescence 635/667, psychiatric disease protein project, primary screen (AID 1075); details: NRG1 binding, 635 nm fluorescence, higher = more signal;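 also: score combines 667 nm spot fluorescence with signal to noise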
# [7] = system: Neuregulin-1 EGF-like domain; assay: small molecules binding NRG1 EGF domain – biochemical, small-molecule microarray, 635 nm fluorescence, primary screen (AID 1081); details: higher = more signal;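 also: binding of the protein to compounds printed on small-molecule microarray slides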
# [8] = FRG1 expression reporter modulators in myotubes – cell-based, C2C12 myotubes, firefly/Renilla luciferase, luminescence, FRG1 inhibition for FSHD, primary screen (AID 1084); details: FRG1 promoter luciferase, higher = more signal, called active from +8 up or from −8 down
# [9] = small molecules captured by biotinylated probe aFST – biochemical, small-molecule microarray, fluorescence 635/667, stem cell growth factor project, primary screen (AID 1086); details: higher = more signal;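 also: score merges 667 nm fluorescence with signal-to-noise of each printed compound spot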
# [10] = binders of probe aHhip on microarray, primary screen, stem cell growth factor project, biochemical, small-molecule microarray, fluorescence 635/667 (AID 1087); details: higher = more signal;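 also: score merges spot fluorescence at 667nm with spot signal to noise ratio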
# [11] = system: PRMT1 (protein arginine N-methyltransferase 1); assay: small molecules binding arginine methyltransferase PRMT1 – biochemical, small-molecule microarray, 635 nm fluorescence, primary screen (AID 1088); details: higher = more signal;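 also: binding of Prmt1 protein to compounds spotted on small-molecule microarray slides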
# [12] = growth effects on S. cerevisiae YJM789 – YJM789 clinical isolate, OD600, 24 h, basal, primary screen (AID 1089); details: higher = more signal, called active from +8 up or from −8 down;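 also: growth of clinical yeast isolate S. cerevisiae YJM 789 seeded 1000 cells per well; test concentration not given here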
# [13] = S. pombe growth modifiers, basal conditions – strain 972, OD600, 24 h, no modulator, primary screen (AID 1090);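 also: basal condition with compound alone and no growth modifier present; test concentration not given here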; details: S. pombe 972 growth, higher = more signal, called active from +8 up or from −8 down
# [14] = budding yeast growth modifiers under rapamycin – strain BY4716, OD600, 96 h, primary screen (AID 1091); also: test concentration not given here; details: S. cerevisiae BY4716 + rapamycin, higher = more signal, called active from +8 up or from −8 down
# [15] = molecular target: Torsin-1A-interacting protein 2 (Homo sapiens) (UniProt Q8NFQ8); assay: small molecules binding lysate-expressed LULL1 – cell lysate, human LULL1 lysate, 635/667 nm fluorescence, primary screen (AID 1092); details: small-molecule microarray, hLULL1 lysate binding, 635 nm fluorescence; higher = more signal;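 also: probe is lysate of COS7 cells overexpressing human LULL1; score merges per-feature 667 nm fluorescence with signal-to-noise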
# [16] = optical density change of DRC41 E. coli – strain DRC41, OD650, 24 h, E. coli filamentation project, primary screen (AID 1093);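 also: MC1000 strain lacking acrAB efflux and sulA so SOS filamentation is blocked; test concentration not given here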; details: E. coli DRC41 growth, higher = more signal, called active from +8 up or from −8 down
# [17] = probe aLefty2 binding to arrayed compounds – biochemical, biotinylated probe, 635/667 nm fluorescence, primary screen (AID 1094); details: small-molecule microarray, higher = more signal;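 also: score merges spot fluorescence near 667 nm with spot signal-to-noise ratio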
# [18] = system: Noggin (protein binding on small-molecule microarray); assay: small molecules binding Noggin protein – biochemical, 635/667 nm fluorescence, primary screen (AID 1095); details: 635 nm fluorescence, higher = more signal;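 also: score merges 667 nm feature fluorescence with signal to noise over triplicate slides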
# [19] = molecular target: Neurogenic locus notch homolog protein 3 (Homo sapiens) (UniProt Q9UM47); assay: small molecules binding NOTCH3 protein – biochemical, 635/667 nm fluorescence, primary screen (AID 1096); details: small-molecule microarray, 635 nm fluorescence, higher = more signal
# [20] = probe aEGFR binding to arrayed compounds – biochemical, biotinylated probe, 635/667 nm fluorescence, primary screen (AID 1097); details: small-molecule microarray, higher = more signal;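 also: probe is a biotinylated anti-EGFR antibody binding compounds printed on slides; score combines fluorescence near 667 nm and signal to noise of each spot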
# Torsin-1A-interacting protein 2 (Homo sapiens), sequence (Q8NFQ8 whole entry, looked up): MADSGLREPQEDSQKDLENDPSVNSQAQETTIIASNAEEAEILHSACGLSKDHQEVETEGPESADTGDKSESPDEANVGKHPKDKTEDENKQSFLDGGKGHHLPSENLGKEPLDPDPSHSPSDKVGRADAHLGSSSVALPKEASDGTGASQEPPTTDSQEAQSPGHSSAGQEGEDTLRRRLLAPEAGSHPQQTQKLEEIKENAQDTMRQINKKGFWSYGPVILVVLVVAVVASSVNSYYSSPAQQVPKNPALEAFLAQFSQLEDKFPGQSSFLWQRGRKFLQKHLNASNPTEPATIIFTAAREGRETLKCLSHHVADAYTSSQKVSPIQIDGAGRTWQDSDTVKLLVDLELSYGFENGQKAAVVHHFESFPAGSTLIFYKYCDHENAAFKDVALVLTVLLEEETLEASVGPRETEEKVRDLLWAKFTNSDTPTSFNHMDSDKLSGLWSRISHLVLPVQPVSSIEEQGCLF
# Pro-neuregulin-1, membrane-bound isoform (Homo sapiens), sequence (Q02297 whole entry, looked up, the tested form may be a part, canonical isoform): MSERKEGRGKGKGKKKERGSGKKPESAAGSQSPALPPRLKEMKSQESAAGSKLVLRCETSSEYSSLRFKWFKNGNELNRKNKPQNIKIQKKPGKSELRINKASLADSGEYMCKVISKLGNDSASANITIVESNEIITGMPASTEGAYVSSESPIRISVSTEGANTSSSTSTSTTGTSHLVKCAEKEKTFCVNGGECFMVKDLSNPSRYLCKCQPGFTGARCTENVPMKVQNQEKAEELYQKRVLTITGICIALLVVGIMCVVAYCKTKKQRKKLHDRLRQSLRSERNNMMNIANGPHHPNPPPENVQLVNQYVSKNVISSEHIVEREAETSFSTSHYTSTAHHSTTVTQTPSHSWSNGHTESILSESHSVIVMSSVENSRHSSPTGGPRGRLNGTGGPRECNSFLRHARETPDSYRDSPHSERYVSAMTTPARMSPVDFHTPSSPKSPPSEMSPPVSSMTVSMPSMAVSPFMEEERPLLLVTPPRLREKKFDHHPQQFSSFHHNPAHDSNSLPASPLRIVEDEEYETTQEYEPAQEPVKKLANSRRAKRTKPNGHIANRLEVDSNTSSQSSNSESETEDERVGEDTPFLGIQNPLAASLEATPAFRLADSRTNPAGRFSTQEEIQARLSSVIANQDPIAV
# Neurogenic locus notch homolog protein 3 (Homo sapiens), sequence (Q9UM47 whole entry, looked up): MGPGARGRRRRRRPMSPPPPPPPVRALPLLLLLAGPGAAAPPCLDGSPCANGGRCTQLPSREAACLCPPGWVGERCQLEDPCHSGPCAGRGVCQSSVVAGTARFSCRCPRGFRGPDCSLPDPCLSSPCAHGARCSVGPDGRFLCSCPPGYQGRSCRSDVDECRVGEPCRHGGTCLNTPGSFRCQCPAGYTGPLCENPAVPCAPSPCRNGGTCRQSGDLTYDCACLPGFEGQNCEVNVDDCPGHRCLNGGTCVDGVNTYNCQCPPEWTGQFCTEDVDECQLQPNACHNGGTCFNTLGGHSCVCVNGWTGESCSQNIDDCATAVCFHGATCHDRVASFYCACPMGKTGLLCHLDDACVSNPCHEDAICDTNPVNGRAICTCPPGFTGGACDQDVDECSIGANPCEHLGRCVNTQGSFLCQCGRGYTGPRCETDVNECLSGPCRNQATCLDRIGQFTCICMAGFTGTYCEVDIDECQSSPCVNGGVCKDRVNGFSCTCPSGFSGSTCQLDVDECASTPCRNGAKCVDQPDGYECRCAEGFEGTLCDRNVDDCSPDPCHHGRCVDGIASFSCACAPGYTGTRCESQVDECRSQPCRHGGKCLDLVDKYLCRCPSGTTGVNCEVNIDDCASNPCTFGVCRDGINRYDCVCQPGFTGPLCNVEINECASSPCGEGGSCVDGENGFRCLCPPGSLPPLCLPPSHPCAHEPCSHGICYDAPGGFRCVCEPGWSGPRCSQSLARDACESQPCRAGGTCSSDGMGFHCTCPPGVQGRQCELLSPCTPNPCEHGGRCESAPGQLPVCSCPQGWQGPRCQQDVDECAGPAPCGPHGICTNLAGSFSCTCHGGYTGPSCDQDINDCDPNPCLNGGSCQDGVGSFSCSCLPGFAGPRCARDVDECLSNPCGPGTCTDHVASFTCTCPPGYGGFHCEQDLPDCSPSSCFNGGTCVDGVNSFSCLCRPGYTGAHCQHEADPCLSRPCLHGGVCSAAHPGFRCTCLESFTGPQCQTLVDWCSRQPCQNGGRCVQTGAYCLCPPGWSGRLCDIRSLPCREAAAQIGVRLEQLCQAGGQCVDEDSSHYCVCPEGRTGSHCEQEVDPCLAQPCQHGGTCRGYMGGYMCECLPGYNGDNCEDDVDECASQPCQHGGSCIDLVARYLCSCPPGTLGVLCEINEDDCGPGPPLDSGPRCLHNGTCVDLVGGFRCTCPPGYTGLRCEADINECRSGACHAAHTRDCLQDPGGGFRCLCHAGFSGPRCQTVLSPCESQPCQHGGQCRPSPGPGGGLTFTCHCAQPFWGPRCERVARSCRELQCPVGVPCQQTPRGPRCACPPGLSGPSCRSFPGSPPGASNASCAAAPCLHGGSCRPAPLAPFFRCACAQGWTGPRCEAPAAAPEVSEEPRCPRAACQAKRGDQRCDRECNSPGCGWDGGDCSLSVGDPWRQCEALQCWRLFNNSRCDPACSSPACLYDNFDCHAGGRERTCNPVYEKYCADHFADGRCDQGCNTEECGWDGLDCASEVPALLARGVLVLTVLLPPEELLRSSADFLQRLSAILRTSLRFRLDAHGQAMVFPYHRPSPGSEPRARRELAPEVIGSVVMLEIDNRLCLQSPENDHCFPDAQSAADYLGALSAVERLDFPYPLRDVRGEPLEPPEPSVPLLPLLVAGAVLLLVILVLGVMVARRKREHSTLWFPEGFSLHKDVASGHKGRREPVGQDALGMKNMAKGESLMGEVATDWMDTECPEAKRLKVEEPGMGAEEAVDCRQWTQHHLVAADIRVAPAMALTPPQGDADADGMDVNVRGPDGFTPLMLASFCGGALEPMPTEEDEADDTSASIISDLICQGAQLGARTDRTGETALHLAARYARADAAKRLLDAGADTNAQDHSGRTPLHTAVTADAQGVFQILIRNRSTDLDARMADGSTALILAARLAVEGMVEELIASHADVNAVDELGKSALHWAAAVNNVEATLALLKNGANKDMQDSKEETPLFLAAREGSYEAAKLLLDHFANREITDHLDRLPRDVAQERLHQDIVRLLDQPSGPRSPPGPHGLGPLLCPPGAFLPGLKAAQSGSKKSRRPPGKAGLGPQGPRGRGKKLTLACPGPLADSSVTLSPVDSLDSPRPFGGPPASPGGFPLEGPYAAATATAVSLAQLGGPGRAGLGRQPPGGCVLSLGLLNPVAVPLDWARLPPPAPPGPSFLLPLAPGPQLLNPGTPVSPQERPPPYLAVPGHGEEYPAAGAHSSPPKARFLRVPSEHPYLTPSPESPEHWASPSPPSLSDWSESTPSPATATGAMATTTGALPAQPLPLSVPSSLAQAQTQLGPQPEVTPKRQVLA
Structure (SMILES),composite z-score [1],composite z-score [2],composite z-score [3],composite z-score [4],composite z-score [5],composite z-score [6],composite z-score [7],z-score [8],composite z-score [9],composite z-score [10],composite z-score [11],z-score [12],z-score [13],z-score [14],composite z-score [15],z-score [16],composite z-score [17],composite z-score [18],composite z-score [19],composite z-score [20]
[N-]=[N+]=NCc1ccccc1[C@H]1OC(c2ccc(OCCCO)cc2)=N[C@@]1(Cc1ccccc1N=[N+]=[N-])C(=O)N1CCOCC1,0.439,-0.154,0.156,0.383,1.55,1.96,1.21,-1.31 (inactive),1.07,-0.0994,1.58,-0.8 (inactive),1.23 (inactive),4.53 (inactive),3.36,0.175 (inactive),-0.0133,0.123,1.11,-0.0031
COC(=O)C(CC#Cc1ccc2c(c1)[C@]1(C(=O)N2)[C@H](C(N)=O)[C@H]2C(=O)O[C@H](c3ccccc3)[C@H](c3ccccc3)N2[C@@H]1c1ccccc1OCCO)C(=O)OC,0.29,1.81,-0.0122,0.765,-0.21,1.67,1.4,1.69 (inactive),-0.275,-0.0994,1.56,2.79 (inactive),0.943 (inactive),5.37 (inactive),3.13,1.12 (inactive),-0.075,0.877,0.576,0.0167
O=C(NC1CC1)[C@@H]1c2ccccc2C(=O)N(C2CCCCC2)[C@H]1c1ccc(CO)cc1,0.954,0.642,0.0611,-0.142,0.254,1.79,1.29,-0.601 (inactive),0.575,-0.228,0.384,0.116 (inactive),-0.0911 (inactive),0.0861 (inactive),2.76,0.398 (inactive),0.322,-0.923,0.25,0.595
C=CC[C@@]1(C(=O)NCCCOC)N=C(c2ccc(OCCCO)cc2)O[C@@H]1c1ccccc1CN=[N+]=[N-],0.227,-0.448,0.106,0.744,1.43,1.79,1.03,-1.97 (inactive),1.25,-0.105,1.55,-0.759 (inactive),-0.0094 (inactive),-0.966 (inactive),2.35,1.1 (inactive),0.258,1.01,1.12,0.0914
O=C1O[C@@H](c2ccccc2)[C@@H](c2ccccc2)N2[C@@H](c3ccccc3OCCO)[C@]3(C(=O)Nc4ccc(C#CC5(O)CCCCCC5)cc43)[C@@H](C(=O)N3CCCCCCC3)[C@H]12,4.04,2.44,1.08,1.47,1.89,2.67,1.4,-1.05 (inactive),3.81,3.97,1.53,0.834 (inactive),-0.51 (inactive),2.57 (inactive),5.07,1.23 (inactive),1.95,2.46,1,1.52
COc1ccc([Si](C)(C)[C@H]2[C@H](CC(=O)N3CCC[C@H]3CO)O[C@@]3(C(=O)N(C)c4ccccc43)[C@@H]2C)cc1,0.735,0.384,-0.0375,-0.0959,-0.711,0.63,1.4,-0.0568 (inactive),0.324,0.394,0.969,-0.42 (inactive),-0.134 (inactive),-0.401 (inactive),0.757,-0.735 (inactive),-0.0258,1.85,0.207,-0.151
COc1ccc(C#Cc2ccc3c(c2)[C@]2(C(=O)N3)[C@H](c3ccccc3OCCO)N3[C@H](c4ccccc4)[C@H](c4ccccc4)OC(=O)[C@H]3[C@@H]2C(=O)NC[C@H](O)c2ccccc2)cc1,-0.38,0.203,-0.0628,0.146,1,0.698,1.27,0.621 (inactive),0.469,0.21,1.54,2.42 (inactive),2.18 (inactive),2.92 (inactive),3,2.11 (inactive),-0.0168,1.58,1.08,0.095
COC(=O)[C@]1(Cc2ccccc2N=[N+]=[N-])N=C(c2ccc(OCCCO)cc2)O[C@@H]1c1ccccc1CN=[N+]=[N-],0.736,1.08,0.052,0.728,0.632,1.06,1.16,-2.25 (inactive),0.484,0.176,1.56,-0.141 (inactive),0.708 (inactive),36.8 (active),2.25,-0.763 (inactive),0.021,1.23,0.963,0.0258
C=CCOC(=O)[C@H]1[C@@H]2C(=O)O[C@@H](c3ccccc3)[C@@H](c3ccccc3)N2[C@@H](c2ccc(OCCOC(=O)[C@H]3C[C@H]4C(=O)NCC(=O)N4[C@H]3c3cccc(OCCO)c3)cc2)[C@]12C(=O)Nc1ccc(I)cc12,-0.365,0.469,-0.045,0.589,0.81,0.388,1.3,-0.18 (inactive),0.557,0.28,1.54,1.29 (inactive),0.682 (inactive),3.48 (inactive),2.78,0.0763 (inactive),-0.172,1.69,1.06,0.0389
[N-]=[N+]=NCc1ccccc1[C@H]1OC(c2ccc(OCCCO)cc2)=N[C@@]1(CCS(=O)(=O)c1ccccc1)C(=O)NCCN1CCOCC1,-0.0144,-0.523,0.126,1.04,1.67,1.57,1.27,3.26 (inactive),1.16,-0.0095,1.56,0.917 (inactive),0.306 (inactive),1.27 (inactive),3.5,-0.0501 (inactive),0.181,0.0038,1.06,0.214
[N-]=[N+]=NCc1ccccc1C[C@@]1(C(=O)NCCN2CCOCC2)N=C(c2ccc(OCCCO)cc2)O[C@@H]1c1ccccc1,-0.0252,-0.539,-0.0514,0.246,0.266,1.12,1.28,-3.05 (inactive),0.804,-0.0994,1.37,-0.941 (inactive),-3.76 (inactive),15.8 (active),2.96,-0.304 (inactive),-0.0073,0.565,0.65,-0.0128
C[C@]1(C(=O)NCC(F)(F)F)c2ccccc2C(=O)N(Cc2cc(C(F)(F)F)cc(C(F)(F)F)c2)[C@H]1c1ccc(CO)cc1,0.227,-0.616,-0.0578,0.0766,-0.317,0.275,1.11,0.549 (inactive),0.0351,-0.0994,0.594,0.182 (inactive),-0.0136 (inactive),-0.0066 (inactive),1.35,1.07 (inactive),-0.114,-0.736,-0.802,-0.11
O=C1O[C@H](c2ccccc2)[C@H](c2ccccc2)N2[C@H]1[C@@H](C(=O)O)[C@]1(C(=O)Nc3ccccc31)[C@H]2c1ccc(OCCO)cc1,-0.442,-0.0349,-0.0112,0.334,0.239,1.57,1.04,0.248 (inactive),0.215,0.176,1.53,-0.0404 (inactive),0.414 (inactive),-0.303 (inactive),3.27,1.36 (inactive),-0.065,0.286,0.33,-0.177
Cc1ccc(S[C@]2(C(=O)NCc3ccccc3)CC(=O)N(Cc3ccccc3Cl)[C@@H]2c2ccc(CO)cc2)cc1,1.05,-0.363,-0.0639,0.0799,-0.331,1.26,0.79,-3.18 (inactive),-0.603,-0.353,1.17,0.373 (inactive),-0.0114 (inactive),0.227 (inactive),2.07,-2.31 (inactive),0.145,-0.761,-0.0303,-0.258
COC(=O)[C@@]1(Cc2ccc(F)cc2)[C@H]2c3cc(C(=O)N4CCCC4)n(Cc4ccc(OC(F)(F)F)cc4)c3C[C@H]2CN1C(=O)c1ccccc1,0.262,-0.292,0.0336,0.334,1.08,0.621,0.71,1.45 (inactive),0.401,-0.0074,-1.08,0.646 (inactive),0.693 (inactive),-0.16 (inactive),2.1,-1.01 (inactive),-0.0238,-1.2,-1.23,-0.0472
CC1CC/C=C\[C@H]2OC34C=CCN(CCN5CCOCC5)C(=O)[C@H]3N(C(CO)C(C)C)C(=O)[C@@H]4C2C(=O)O1 (stereo not given in full),-0.0695,0.949,-0.133,-0.528,-0.916,1.77,0.907,-0.363 (inactive),-0.249,-0.069,1.42,-0.662 (inactive),-0.145 (inactive),-0.188 (inactive),3.2,-0.651 (inactive),-0.109,0.122,0.398,-0.0332
C=CCN1C(=O)[C@]2(O[C@H](CCO)[C@@H]([Si](C)(C)c3ccc(OC)cc3)[C@@H]2C)c2cc(N3C(=O)c4ccccc4Oc4ccccc43)ccc21,-0.086,-0.203,-0.0392,0.56,0.0699,0.967,1.03,-1.5 (inactive),0.0141,-0.236,1.41,0.922 (inactive),0.729 (inactive),35.6 (active),2.13,0.77 (inactive),-0.0658,0.458,0.803,-0.115
Cc1ccc(S(=O)(=O)N2[C@@H](c3ccccc3)C(C(=O)O)=CC[C@H]2c2ccc(F)cc2)cc1,-0.191,1.32,0.174,1.41,-0.0595,-0.0826,1.33,-2.75 (inactive),0.654,-0.252,1.26,-0.485 (inactive),0.364 (inactive),0.311 (inactive),4.08,-0.0865 (inactive),-0.0803,-0.0184,0.76,-0.241
C=C(C(=O)CC[C@@H](OC(=O)c1ccccc1-c1ccccc1C(=O)O)c1ccc(CO)o1)C(C)C,-0.422,1.18,-0.087,1.03,0.0438,0.115,0.445,0.0639 (inactive),0.379,-0.0645,1.47,-0.595 (inactive),-0.39 (inactive),-0.881 (inactive),0.167,-0.249 (inactive),-0.19,1.07,1.07,-0.0947
